Among the data in publication PMC7862700, “An all-to-all approach to the identification of sequence-specific readers for epigenetic DNA modifications on cytosine” are binding signal values, retold here.

What all share (test): DAPPL (digital affinity profiling via proximity ligation, sequencing); 10 mM Tris-HCl pH 7.5, 50 mM NaCl, 1 mM DTT, 4% glycerol, room temperature, 30 min; GST-TFs on glutathione beads, 16-mer random dsDNA library, 0.1% formaldehyde crosslink after washing; high values mean tight binding
Assay [1] concerns the target T1, FEV (Homo sapiens, UniProt Q99581 1-238).
T1 sequence: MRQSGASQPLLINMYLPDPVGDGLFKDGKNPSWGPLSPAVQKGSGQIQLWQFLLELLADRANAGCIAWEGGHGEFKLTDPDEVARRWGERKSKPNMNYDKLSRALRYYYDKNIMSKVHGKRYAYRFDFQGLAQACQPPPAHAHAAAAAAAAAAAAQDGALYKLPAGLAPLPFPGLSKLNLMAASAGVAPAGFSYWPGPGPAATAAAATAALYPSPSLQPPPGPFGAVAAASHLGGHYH
The note with it: protein: recombinant; tags: N-terminal GST; dsDNA, one strand shown. In short, it runs like this: (§1)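 Binding signal is given per hexamer as its read frequency for a factor divided by its frequency in the tag-only sample. GST-fused human transcription factors were expressed in yeast, captured on glutathione beads, barcoded with DNA and pooled with that sample, then incubated with 200 nmole of a 16-mer random double-stranded DNA library in Tris/NaCl/DTT/glycerol buffer for 30 min at room temperature. The pools were then washed, crosslinked, proximity-ligated, amplified by PCR and sequenced on an Illumina NextSeq500.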

The target of assay [2] is ETV5 (Homo sapiens, UniProt P41161 1-510). The note with it: protein: recombinant; tags: N-terminal GST; dsDNA, one strand shown. In short, it runs like this: as §1
Sequence of ETV5 (P41161 whole entry): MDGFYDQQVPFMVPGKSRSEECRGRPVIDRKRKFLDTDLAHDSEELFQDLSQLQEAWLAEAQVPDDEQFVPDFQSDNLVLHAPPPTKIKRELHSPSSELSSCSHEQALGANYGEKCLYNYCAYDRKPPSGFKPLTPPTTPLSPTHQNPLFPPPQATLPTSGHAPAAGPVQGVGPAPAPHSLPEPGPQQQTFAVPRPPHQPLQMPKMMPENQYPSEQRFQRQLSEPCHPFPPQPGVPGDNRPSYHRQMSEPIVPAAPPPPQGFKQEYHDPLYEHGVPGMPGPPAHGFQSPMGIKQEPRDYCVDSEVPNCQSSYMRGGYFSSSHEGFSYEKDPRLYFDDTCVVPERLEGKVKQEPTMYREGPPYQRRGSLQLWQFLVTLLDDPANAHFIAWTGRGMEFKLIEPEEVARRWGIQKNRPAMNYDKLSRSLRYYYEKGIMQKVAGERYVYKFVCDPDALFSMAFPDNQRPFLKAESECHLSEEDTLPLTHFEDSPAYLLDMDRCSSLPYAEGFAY
The target of assay [3] is HSF1 (Homo sapiens, UniProt Q00613 1-529). The note with it: protein: recombinant; tags: N-terminal GST; chain copies: 3; dsDNA, one strand shown. In short, it runs like this:
as §1

Assay [4] concerns the target T2, SPIC (Homo sapiens, UniProt Q8N5J4 1-248).
T2 sequence: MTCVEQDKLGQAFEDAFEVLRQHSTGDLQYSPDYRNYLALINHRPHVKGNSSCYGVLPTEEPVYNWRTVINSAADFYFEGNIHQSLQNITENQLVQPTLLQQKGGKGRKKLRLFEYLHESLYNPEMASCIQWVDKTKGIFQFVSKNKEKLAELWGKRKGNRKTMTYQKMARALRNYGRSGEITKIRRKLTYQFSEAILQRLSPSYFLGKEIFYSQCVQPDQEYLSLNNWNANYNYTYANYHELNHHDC
Conditions: protein: recombinant; tags: N-terminal GST; dsDNA, one strand shown. In short, it runs like this: as §1

In assay [5] the target is ELF4 (Homo sapiens, UniProt Q99607 1-663). Conditions: protein: recombinant; tags: N-terminal GST; dsDNA, one strand shown. In short, it runs like this:
as §1

The target in assay [6] is T3, ELK4 (Homo sapiens, UniProt P28324-2 1-405).
T3 sequence: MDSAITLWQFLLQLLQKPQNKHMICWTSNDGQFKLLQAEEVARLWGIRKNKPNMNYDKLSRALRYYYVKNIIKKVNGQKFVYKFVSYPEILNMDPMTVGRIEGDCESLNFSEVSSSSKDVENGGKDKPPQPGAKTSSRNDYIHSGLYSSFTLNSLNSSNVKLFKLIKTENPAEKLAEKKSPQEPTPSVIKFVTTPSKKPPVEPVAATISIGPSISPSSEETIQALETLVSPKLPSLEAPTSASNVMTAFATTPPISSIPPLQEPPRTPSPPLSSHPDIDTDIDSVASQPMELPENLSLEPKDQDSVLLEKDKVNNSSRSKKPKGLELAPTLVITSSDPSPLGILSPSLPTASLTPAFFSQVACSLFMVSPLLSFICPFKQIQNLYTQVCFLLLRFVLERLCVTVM
The note with it: protein: recombinant; tags: N-terminal GST; dsDNA, one strand shown. Put shortly: as §1

Assay [7] has as its target T4, ETV2 (Homo sapiens, UniProt O00321 1-342).
T4 sequence: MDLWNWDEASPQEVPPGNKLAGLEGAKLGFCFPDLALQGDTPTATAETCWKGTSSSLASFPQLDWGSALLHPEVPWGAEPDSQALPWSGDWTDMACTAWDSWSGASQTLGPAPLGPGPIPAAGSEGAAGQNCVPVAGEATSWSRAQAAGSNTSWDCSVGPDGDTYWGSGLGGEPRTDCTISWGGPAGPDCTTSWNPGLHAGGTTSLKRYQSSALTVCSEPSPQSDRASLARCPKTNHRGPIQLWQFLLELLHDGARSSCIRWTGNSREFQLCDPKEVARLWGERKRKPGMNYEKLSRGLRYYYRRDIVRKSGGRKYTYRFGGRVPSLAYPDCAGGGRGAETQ
Conditions: protein: recombinant; tags: N-terminal GST; dsDNA, one strand shown. In short, it runs like this: as §1

The target in assay [8] is T5, ELF3 (Homo sapiens, UniProt P78545 1-371).
T5 sequence: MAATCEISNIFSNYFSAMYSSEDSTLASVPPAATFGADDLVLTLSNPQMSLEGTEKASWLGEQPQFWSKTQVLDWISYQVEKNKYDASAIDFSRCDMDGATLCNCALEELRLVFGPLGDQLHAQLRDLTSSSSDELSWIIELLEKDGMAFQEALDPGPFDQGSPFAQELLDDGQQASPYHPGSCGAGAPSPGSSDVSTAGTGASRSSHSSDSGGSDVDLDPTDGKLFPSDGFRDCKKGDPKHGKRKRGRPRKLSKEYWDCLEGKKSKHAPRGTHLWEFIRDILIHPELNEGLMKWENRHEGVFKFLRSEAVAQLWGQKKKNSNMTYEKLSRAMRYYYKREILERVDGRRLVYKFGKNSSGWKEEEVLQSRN
Conditions: protein: recombinant; tags: N-terminal GST; dsDNA, one strand shown. In short, it runs like this: as §1

Assay [9] concerns the target CRX (Homo sapiens, UniProt O43186 1-299). Conditions: protein: recombinant; tags: N-terminal GST; dsDNA, one strand shown. Put shortly:
as §1

Assay [10] has as its target ETV1 (Homo sapiens, UniProt P50549 1-477). The note with it: protein: recombinant; tags: N-terminal GST; dsDNA, one strand shown. Put shortly: as §1
Assay [11] deals with T6, ERF (Homo sapiens, UniProt P50548 1-548).
T6 sequence: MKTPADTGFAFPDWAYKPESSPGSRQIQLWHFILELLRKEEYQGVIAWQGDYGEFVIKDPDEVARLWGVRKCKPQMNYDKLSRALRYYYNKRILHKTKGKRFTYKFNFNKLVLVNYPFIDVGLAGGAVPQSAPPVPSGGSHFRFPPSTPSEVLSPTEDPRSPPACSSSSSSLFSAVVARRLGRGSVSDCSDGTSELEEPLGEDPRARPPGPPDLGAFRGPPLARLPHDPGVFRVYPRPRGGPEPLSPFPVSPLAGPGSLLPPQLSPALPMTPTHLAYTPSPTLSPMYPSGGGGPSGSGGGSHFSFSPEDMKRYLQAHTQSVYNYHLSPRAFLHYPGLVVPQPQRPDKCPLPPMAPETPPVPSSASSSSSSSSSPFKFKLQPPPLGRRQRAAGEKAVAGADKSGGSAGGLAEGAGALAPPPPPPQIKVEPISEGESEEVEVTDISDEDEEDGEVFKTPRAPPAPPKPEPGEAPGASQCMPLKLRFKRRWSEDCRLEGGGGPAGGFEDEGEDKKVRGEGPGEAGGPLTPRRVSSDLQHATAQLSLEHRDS
Conditions: protein: recombinant; tags: N-terminal GST; dsDNA, one strand shown. Put shortly: as §1

The target in assay [12] is T7, ETV3L (Homo sapiens, UniProt Q6ZN32 1-361).
T7 sequence: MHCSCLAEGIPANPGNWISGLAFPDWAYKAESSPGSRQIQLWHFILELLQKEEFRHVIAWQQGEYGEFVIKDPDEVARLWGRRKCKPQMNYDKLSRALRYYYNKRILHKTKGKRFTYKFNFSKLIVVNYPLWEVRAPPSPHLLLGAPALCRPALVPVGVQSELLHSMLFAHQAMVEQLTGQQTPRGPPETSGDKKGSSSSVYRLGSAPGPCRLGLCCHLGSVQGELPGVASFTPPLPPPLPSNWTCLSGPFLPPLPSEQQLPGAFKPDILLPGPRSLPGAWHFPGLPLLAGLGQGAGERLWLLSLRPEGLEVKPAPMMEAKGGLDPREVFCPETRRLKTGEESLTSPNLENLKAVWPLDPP
The note with it: protein: recombinant; tags: N-terminal GST; dsDNA, one strand shown. In short, it runs like this:
as §1

For assay [13], the target named is T8, ETS2 (Homo sapiens, UniProt P15036 1-469).
T8 sequence: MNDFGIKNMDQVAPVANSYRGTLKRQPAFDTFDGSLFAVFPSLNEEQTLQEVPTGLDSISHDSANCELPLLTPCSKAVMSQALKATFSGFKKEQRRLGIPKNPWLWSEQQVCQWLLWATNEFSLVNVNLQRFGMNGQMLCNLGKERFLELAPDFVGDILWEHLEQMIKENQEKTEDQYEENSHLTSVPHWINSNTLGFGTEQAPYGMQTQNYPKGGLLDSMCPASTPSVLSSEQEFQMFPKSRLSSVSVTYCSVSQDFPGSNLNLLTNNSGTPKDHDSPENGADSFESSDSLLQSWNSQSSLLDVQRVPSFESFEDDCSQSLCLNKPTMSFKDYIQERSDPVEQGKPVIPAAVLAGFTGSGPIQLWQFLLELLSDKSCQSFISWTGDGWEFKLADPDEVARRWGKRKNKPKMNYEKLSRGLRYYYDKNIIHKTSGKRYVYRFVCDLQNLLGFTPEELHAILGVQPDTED
Conditions: protein: recombinant; tags: N-terminal GST; dsDNA, one strand shown. Put shortly:
as §1

Assay [14] has as its target T9, SPDEF (Homo sapiens, UniProt O95238 1-335).
T9 sequence: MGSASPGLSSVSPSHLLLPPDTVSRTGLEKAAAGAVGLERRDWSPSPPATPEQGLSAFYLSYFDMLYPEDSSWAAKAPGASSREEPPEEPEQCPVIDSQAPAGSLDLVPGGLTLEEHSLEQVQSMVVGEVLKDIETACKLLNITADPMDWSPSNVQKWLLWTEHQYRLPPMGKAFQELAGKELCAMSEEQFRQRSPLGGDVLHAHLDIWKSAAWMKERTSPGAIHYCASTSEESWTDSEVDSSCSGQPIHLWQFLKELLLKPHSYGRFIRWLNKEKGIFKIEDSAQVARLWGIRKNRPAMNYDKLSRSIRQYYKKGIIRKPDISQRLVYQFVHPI
Conditions: protein: recombinant; tags: N-terminal GST; dsDNA, one strand shown. Put shortly: as §1

The target of assay [15] is T10, ETV7 (Homo sapiens, UniProt Q9Y603 1-341).
T10 sequence: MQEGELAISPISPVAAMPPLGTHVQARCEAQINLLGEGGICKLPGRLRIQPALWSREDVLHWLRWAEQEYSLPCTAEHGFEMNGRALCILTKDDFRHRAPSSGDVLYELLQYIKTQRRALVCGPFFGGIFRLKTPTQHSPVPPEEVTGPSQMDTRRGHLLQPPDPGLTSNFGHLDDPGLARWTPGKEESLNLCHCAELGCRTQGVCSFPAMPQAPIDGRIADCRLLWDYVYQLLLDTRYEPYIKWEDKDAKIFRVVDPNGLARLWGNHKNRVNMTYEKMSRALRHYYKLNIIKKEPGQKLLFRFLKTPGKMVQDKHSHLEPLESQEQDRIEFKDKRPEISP
The note with it: protein: recombinant; tags: N-terminal GST; dsDNA, one strand shown. Put shortly:
as §1

Assay [16] concerns the target T11, ELF5 (Homo sapiens, UniProt Q9UKW6-2 1-255).
T11 sequence: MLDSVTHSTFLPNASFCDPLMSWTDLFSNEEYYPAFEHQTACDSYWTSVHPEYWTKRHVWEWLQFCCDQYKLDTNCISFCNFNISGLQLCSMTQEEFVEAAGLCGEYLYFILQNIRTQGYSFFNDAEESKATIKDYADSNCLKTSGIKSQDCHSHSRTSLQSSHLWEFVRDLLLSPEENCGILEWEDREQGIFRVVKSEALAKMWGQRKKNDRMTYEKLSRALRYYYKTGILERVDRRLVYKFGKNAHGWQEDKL
The note with it: protein: recombinant; tags: N-terminal GST; dsDNA, one strand shown. Put shortly:
as §1

For assay [17], the target named is T12, ETV3 (Homo sapiens, UniProt P41162-2 1-143).
T12 sequence: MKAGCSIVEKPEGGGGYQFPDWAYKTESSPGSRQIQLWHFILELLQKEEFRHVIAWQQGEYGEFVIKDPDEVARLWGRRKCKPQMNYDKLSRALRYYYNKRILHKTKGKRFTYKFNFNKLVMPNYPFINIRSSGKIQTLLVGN
The note with it: protein: recombinant; tags: N-terminal GST; dsDNA, one strand shown. In short, it runs like this:
as §1

For assay [18], the target named is ETV6 (Homo sapiens, UniProt P41212 1-452). The note with it: protein: recombinant; tags: N-terminal GST; dsDNA, one strand shown. Put shortly: as §1
Sequence of ETV6 (P41212 whole entry): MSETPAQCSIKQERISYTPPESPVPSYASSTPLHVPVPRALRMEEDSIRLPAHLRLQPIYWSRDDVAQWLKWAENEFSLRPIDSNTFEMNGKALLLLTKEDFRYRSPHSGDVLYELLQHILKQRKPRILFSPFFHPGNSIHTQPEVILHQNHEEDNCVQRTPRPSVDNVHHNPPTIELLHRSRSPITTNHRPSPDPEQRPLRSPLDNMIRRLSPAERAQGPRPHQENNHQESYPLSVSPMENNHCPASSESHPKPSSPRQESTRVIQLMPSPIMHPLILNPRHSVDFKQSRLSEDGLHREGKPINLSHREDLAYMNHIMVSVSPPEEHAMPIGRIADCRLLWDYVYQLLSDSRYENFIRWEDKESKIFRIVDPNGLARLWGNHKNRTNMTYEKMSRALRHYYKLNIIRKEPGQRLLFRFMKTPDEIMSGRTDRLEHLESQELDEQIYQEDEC

Sequence of ELF4 (Q99607 whole entry): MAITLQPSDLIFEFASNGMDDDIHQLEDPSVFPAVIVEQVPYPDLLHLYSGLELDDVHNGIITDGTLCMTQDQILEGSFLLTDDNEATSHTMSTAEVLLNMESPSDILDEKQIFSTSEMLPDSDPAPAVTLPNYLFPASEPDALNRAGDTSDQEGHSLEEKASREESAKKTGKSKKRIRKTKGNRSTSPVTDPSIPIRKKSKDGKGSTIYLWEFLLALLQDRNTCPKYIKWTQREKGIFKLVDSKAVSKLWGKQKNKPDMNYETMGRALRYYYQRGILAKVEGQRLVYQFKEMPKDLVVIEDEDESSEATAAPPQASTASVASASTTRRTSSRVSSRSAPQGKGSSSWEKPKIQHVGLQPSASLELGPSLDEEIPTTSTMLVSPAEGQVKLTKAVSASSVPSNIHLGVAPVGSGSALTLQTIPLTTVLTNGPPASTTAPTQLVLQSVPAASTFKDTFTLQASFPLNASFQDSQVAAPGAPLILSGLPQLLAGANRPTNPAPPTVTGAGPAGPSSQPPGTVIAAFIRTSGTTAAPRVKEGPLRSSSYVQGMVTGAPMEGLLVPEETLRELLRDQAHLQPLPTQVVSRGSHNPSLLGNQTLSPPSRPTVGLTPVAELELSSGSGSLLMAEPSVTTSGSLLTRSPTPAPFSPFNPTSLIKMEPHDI
Sequence of CRX (O43186 whole entry): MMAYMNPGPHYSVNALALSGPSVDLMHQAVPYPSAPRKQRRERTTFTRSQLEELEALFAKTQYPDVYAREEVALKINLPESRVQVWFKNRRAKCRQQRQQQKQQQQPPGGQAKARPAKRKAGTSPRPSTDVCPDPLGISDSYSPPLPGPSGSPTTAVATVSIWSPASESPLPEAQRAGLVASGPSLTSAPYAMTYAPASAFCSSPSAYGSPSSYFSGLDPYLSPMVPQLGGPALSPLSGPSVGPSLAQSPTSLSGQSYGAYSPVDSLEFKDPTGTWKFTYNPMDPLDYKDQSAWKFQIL
Sequence of ETV1 (P50549 whole entry): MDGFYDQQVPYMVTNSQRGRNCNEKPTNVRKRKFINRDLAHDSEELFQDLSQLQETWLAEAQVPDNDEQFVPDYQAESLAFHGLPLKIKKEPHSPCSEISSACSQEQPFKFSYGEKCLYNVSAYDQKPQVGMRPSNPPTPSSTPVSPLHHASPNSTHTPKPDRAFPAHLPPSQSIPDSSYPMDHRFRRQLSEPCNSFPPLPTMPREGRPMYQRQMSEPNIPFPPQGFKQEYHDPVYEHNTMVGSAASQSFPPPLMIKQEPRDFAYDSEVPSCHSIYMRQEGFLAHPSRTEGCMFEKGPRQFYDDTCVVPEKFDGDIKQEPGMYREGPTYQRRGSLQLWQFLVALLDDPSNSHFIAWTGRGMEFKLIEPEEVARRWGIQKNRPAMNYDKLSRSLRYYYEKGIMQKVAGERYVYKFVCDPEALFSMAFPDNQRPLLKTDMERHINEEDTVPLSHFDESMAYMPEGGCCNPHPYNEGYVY
Sequence of HSF1 (Q00613 whole entry): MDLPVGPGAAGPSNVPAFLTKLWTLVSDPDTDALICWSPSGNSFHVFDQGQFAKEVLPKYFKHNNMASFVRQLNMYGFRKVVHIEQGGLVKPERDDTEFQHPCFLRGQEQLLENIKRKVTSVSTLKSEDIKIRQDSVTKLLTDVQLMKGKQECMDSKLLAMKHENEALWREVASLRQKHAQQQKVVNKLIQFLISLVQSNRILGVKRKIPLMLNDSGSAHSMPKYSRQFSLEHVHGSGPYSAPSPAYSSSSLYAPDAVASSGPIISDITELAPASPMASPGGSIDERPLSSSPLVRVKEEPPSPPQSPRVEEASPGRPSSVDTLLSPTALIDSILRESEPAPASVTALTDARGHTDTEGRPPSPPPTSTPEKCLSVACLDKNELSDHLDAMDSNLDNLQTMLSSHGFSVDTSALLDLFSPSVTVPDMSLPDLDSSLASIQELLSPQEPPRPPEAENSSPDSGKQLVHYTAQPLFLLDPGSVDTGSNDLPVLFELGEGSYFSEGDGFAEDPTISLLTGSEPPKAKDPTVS

Turning to TAATAG, the binding signal was 1.18 fold enrichment (6-mer frequency, TF over GST control) in assay [1]; 1.21 fold enrichment (6-mer frequency, TF over GST control) in assay [2]; 1.54 fold enrichment (6-mer frequency, TF over GST control) in [3]; 1.39 fold enrichment (6-mer frequency, TF over GST control) in [4]; 1.15 fold enrichment (6-mer frequency, TF over GST control) in [5]; 1.19 fold enrichment (6-mer frequency, TF over GST control) in assay [6]. The binding signal in assay [7] is 1.02 fold enrichment (6-mer frequency, TF over GST control); in [8], 1.06 fold enrichment (6-mer frequency, TF over GST control); in [9], 1.94 fold enrichment (6-mer frequency, TF over GST control); in [10], 1.22 fold enrichment (6-mer frequency, TF over GST control); in assay [11] it was 1.24 fold enrichment (6-mer frequency, TF over GST control); in assay [12], 1.12 fold enrichment (6-mer frequency, TF over GST control). In addition, the binding signal in assay [13] is 1.2 fold enrichment (6-mer frequency, TF over GST control); in [14] it was 1.19 fold enrichment (6-mer frequency, TF over GST control); in [15], 1.2 fold enrichment (6-mer frequency, TF over GST control); in assay [16], 1.15 fold enrichment (6-mer frequency, TF over GST control); in [17], 1.15 fold enrichment (6-mer frequency, TF over GST control); in [18], 1.14 fold enrichment (6-mer frequency, TF over GST control).
